For 23 compounds, Potency results are on record in PubChem BioAssay (NCATS).

Records with an inconclusive call do not appear. Active and inactive are the calls of the source. The call rests on the fitted dose curve; in most records, active means well fitted curve in the direction sought with a large enough effect; inconclusive means small, poorly fitted or top-dose-only effect, or another doubt; inactive means no such curve, though single readings can be large; an effect the other way counts as inactive or inconclusive.

Assay [1] in a line: qHTS of pediatric cancer cell lines to identify multiple opportunities for drug repurposing: Confirmatory screen for DAOY cells (AID 1347114). Further: nearly all actives have a fitted effect of over 65% in size. A digest of the protocol: (§1)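 Viability measured as metabolically active cells via CellTiter-Glo luminescence following 48 hours of compound exposure, 11-point dilutions in confirmatory testing. 500-1,000 cells/well plated 5 hours before dosing; controls were DMSO and 2.3 µM bortezomib.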
A general note: qHTS replaces the single test concentration by a dilution series.

Assay [2] in a line: qHTS of pediatric cancer cell lines to identify multiple opportunities for drug repurposing: Confirmatory screen for SJ-GBM2 cells (AID 1347116). Further: nearly all actives have a fitted effect of over 60% in size. A digest of the protocol: as §1
The nature of assay [3]: qHTS of pediatric cancer cell lines to identify multiple opportunities for drug repurposing: Confirmatory screen for BT-37 cells (AID 1347117). Further: nearly all actives have a fitted effect of over 55% in size. In a few lines:
(§2)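 Viability after 48 h compound treatment at 37C, 500-1,000 cells/well, read as ATP luminescence with CellTiter-Glo. Primary screens used 11-point (MIPE, 0.78 nM-46 µM) or 8-point (NPC, 0.59 nM-46 µM) final concentrations; follow-up screens used 11-point dilutions.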

The nature of assay [4]: qHTS of pediatric cancer cell lines to identify multiple opportunities for drug repurposing: Confirmatory screen for TC32 cells (AID 1347118).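 Further: cells exposed to compound for 48 h before the read; nearly all actives have a fitted effect of over 65% in size.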 A digest of the protocol:
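TC32 cells, 500-1,000/well in growth medium, compound-treated 48 h at 37 °C; viability from CellTiter-Glo luminescence. Primary screen: MIPE 11-point (0.78 nM–46 µM final), NPC 8-point (0.59 nM–46 µM final); confirmatory at 11-point dilutions.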

Assay [5] in a line: qHTS of pediatric cancer cell lines to identify multiple opportunities for drug repurposing: Confirmatory screen for MG 63 (6-TG R) cells (AID 1347119). Further: nearly all actives have a fitted effect of over 55% in size. In a few lines: as §2
Assay [6] in a line: qHTS of pediatric cancer cell lines to identify multiple opportunities for drug repurposing: Confirmatory screen for control Hh wild type fibroblast cells (AID 1347121). Further: nearly all actives have a fitted effect of over 70% in size. In a few lines:
as §2

Assay [7] in a line: qHTS of pediatric cancer cell lines to identify multiple opportunities for drug repurposing: Confirmatory screen for Rh30 cells (AID 1347126). Further: nearly all actives have a fitted effect of over 55% in size. A digest of the protocol:
as §2

The nature of assay [8]: qHTS of pediatric cancer cell lines to identify multiple opportunities for drug repurposing: Confirmatory screen for NB-EBc1 cells (AID 1347115).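 Further: cells exposed to compound for 48 h before the viability read; nearly all actives have a fitted effect of over 45% in size.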 A digest of the protocol: as §2
Assay [9] in a line: qHTS of pediatric cancer cell lines to identify multiple opportunities for drug repurposing: Confirmatory screen for Rh18 cells (AID 1347125). Further: nearly all actives have a fitted effect of over 55% in size. In a few lines:
as §2

A short description of assay [10]: qHTS of pediatric cancer cell lines to identify multiple opportunities for drug repurposing: Confirmatory screen for RD cells (AID 1347124).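 Further: cells exposed to compound for 48 h before viability readout; nearly all actives have a fitted effect of over 65% in size.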 A digest of the protocol:
as §2
Potency means the concentration at half of the fitted maximal effect.

Turning to `CC1(C)CCC(CN2CCN(c3ccc(C(=O)NS(=O)(=O)c4ccc(NCC5CCOCC5)c([N+](=O)[O-])c4)c(Oc4cnc5[nH]ccc5c4)c3)CC2)=C(c2ccc(Cl)cc2)C1`, the Potency entry in assay [1], in [2], in assay [3], in [4], in [5] and in assay [6] was “inactive” throughout. Besides, the Potency entry in [7] is “inactive”.

For `C=C1C(=O)[C@@]23C(CC[C@@H]1[C@H]2O)[C@@]12CO[C@]3(O)[C@@H](O)[C@@H]1C(C)(C)CC[C@@H]2O` (some centres undefined), the Potency was 11.7 µM (active) in [1]; 8.27 µM (active) in [8]; 20.8 µM (active) in [2]; 18.5 µM (active) in [3]; 13.1 µM (active) in assay [4]; 10.4 µM (active) in assay [5]. Further, the Potency in assay [9] was 14.7 µM (active); in assay [7], 5.85 µM (active). The Potency entry in [6] was “inactive”.

As to `COc1ccc(-c2coc3cc(O)cc(O)c3c2=O)cc1`, the Potency result in assay [1], in assay [8], in [3], in [5], in assay [6] and in assay [9] was “inactive” in each case. For the same compound, the Potency result in assay [7] was “inactive”. Also, in [4], the Potency was 1.04 µM (active).

On to `CC1(C)CCC[C@@]2(C)[C@@H]1CC[C@@]1(C)OC(=O)C[C@H]21`, for which the Potency entry in assay [1], in [8], in assay [3], in assay [5], in assay [6] and in assay [9] was “inactive” each time. Also, the Potency in [7] is 0.0185 µM (active).

Take `O=c1[nH]cnc2c1ncn2[C@H]1CC[C@@H](CO)O1`: the Potency result in assay [1], in assay [8], in [2], in assay [3], in [4] and in assay [5] was “inactive” in each case. The Potency entry in assay [6], in [10] and in assay [7] was “inactive” in each case.

As to `CNC1CCC(N(Cc2cccc(-c3ccncc3)c2)C(=O)c2sc3c(F)ccc(F)c3c2Cl)CC1` (centres undefined), the Potency was 20.8 µM (active) in [1], 20.8 µM (active) in assay [3], 13.1 µM (active) in assay [4] and 23.3 µM (active) in [7]. Also, the Potency result in assay [8] and in assay [9] was “inactive” throughout.

In the case of `COc1cc2ncnc(Nc3ccc(F)c(Cl)c3)c2cc1OCCCN1CCOCC1`, the Potency in assay [1] is 38 µM (active); in [2], 2.4 µM (active); in assay [3], 13.5 µM (active); in assay [4] it was 33.9 µM (active); in assay [5], 67.6 µM (active); in assay [6], 47.9 µM (active). In addition, the values for the Potency in assay [10], in assay [9] and in assay [7] were 1.51 µM (active), 38 µM (active) and 8.51 µM (active), respectively.

`CC1(C)S[C@H]2[C@H](NC(=O)[C@@H](N)c3ccc(O)cc3)C(=O)N2[C@@H]1C(=O)O`: the Potency entry in assay [1], in assay [8], in assay [2], in assay [3], in [4] and in assay [5] was “inactive” in each case. Besides, the Potency entry in assay [6], in assay [10], in [9] and in [7] was “inactive” each time.

As to `COc1cc(N2CCC(N3CCN(C)CC3)CC2)ccc1Nc1ncc(Cl)c(Nc2ccccc2S(=O)(=O)C(C)C)n1`, the Potency in [1] was 16.5 µM (active); in [8], 14.7 µM (active); in assay [2], 23.3 µM (active); in assay [3] it was 14.7 µM (active); in [4] it was 1.85 µM (active); in assay [5], 0.827 µM (active). The Potency was 20.8 µM (active) in assay [6], 1.04 µM (active) in [10], 3.29 µM (active) in assay [9] and 0.737 µM (active) in assay [7].

On to `CC(C)(C(=O)NCC(F)(F)C(F)(F)F)C(=O)N[C@@H]1C(=O)Nc2ccccc2-c2ccccc21`, for which the Potency result in assay [1], in [8], in [2], in assay [5], in assay [6] and in assay [10] was “inactive” each time. Besides, the Potency result in assay [9] and in [7] was “inactive” each time.

Consider `O=C(O)c1ccc(-c2c[nH]c3ncc(-c4ccccc4)cc23)cc1C1CCCC1`, for which the Potency result in assay [1], in [8], in [2], in assay [3], in assay [4] and in [5] was “inactive” each time. Further, the Potency result in [6], in assay [10], in assay [9] and in [7] was “inactive” each time.

For `NS(=O)(=O)c1cccc2c1C(=O)c1cccc(O)c1C2=O`, the Potency in assay [1] was 2.33 µM (active); in assay [2] it was 4.14 µM (active); in assay [3] it was 0.737 µM (active); in [4], 0.827 µM (active); in [6], 2.93 µM (active); in [9], 2.33 µM (active). Moreover, in [7], the Potency was 2.93 µM (active). In addition, in assay [8], the Potency entry is “inactive”.

Take `OC[C@H]1O[C@@H](n2cnc3c2NC=NC[C@@H]3O)C[C@H]1O`: the Potency entry in assay [1], in [8], in assay [5], in [6], in assay [10] and in [9] was “inactive” throughout. Further, in assay [7], the Potency result was “inactive”. For the same compound, the Potency in assay [4] is 8.27 µM (active).

With `NC1=N[C@@]2(c3cc(NC(=O)c4ccc(F)cn4)ccc3F)COC[C@@H]2CS1`, the Potency result in [1], in assay [8], in assay [2], in assay [3], in assay [4] and in assay [5] was “inactive” throughout. For the same compound, the Potency entry in [6], in assay [10], in assay [9] and in assay [7] was “inactive” throughout.

For the compound `CC(C)n1nc(-c2ccc3oc(N)nc3c2)c2c(N)ncnc21`, the Potency in assay [1] is 5.85 µM (active); in [2], 0.165 µM (active); in assay [3], 0.0369 µM (active); in assay [4], 0.0465 µM (active); in [5], 0.0465 µM (active); in [10] it was 0.208 µM (active). The figures for the Potency in assay [9] and in assay [7] were 1.65 µM (active) and 0.293 µM (active), respectively.

As for `N[C@@]1(C(=O)O)CS(=O)(=O)[C@H]2[C@H](C(=O)O)[C@H]21`, the Potency entry in [1], in [8], in [6], in assay [10], in assay [9] and in assay [7] was “inactive” in each case. Besides, the Potency in [3] is 0.737 µM (active); in assay [4] it was 0.0522 µM (active); in assay [5] it was 13.1 µM (active).

With `Nc1ncnc2c1ncn2[C@@H]1O[C@@H](CO)[C@H](O)[C@H]1O`, the Potency result in [1], in assay [8], in assay [2], in assay [3], in [4] and in assay [5] was “inactive” in each case. Moreover, the Potency entry in assay [10], in [9] and in assay [7] was “inactive” in each case.

For the compound `Cc1nnc(C(C)C)n1C1C[C@H]2CC[C@@H](C1)N2CC[C@H](NC(=O)C1CCC(F)(F)CC1)c1ccccc1` (some centres undefined), the Potency result in [1] is “inactive”. In addition, the Potency was 7.37 µM (active) in assay [8]; 10.4 µM (active) in assay [2]; 7.37 µM (active) in [10]; 6.57 µM (active) in assay [9]; 9.27 µM (active) in assay [7].

Turning to `O=C1NC(=O)C(=Cc2ccc3c(c2)OC(F)(F)O3)S1`, the Potency in assay [1] was 26.1 µM (active). Also, the Potency result in [8], in assay [2], in [3], in assay [6], in [10] and in assay [9] was “inactive” each time. Also, the Potency result in assay [7] is “inactive”.

Consider `CC(=O)Nc1ccc([C@H](C)C(=O)Nc2ncc(C(C)C)s2)cc1`, for which the Potency is 4.65 µM (active) in assay [1]; 4.14 µM (active) in assay [3]; 7.37 µM (active) in assay [4]; 7.37 µM (active) in assay [10]; 2.08 µM (active) in assay [7]. The Potency entry in [8] and in assay [6] was “inactive” in each case.

As for `Oc1ccc(C2CCN(c3ccnc4ccccc34)CC2)cc1O`, the Potency in assay [1] was 5.85 µM (active); in assay [8] it was 14.7 µM (active); in assay [2] it was 1.17 µM (active); in [4], 9.27 µM (active); in assay [5], 2.33 µM (active); in assay [6] it was 7.37 µM (active). Also, in [10], the Potency is 0.928 µM (active). The Potency entry in assay [9] is “inactive”.

For `O=C1c2ccccc2-[n+]2ccc3c([nH]c4ccccc43)c21`, the Potency was 1.85 µM (active) in [1]; 2.61 µM (active) in assay [8]; 2.61 µM (active) in [2]; 1.04 µM (active) in assay [3]; 1.31 µM (active) in [4]; 3.29 µM (active) in [5]. Moreover, the Potency in [6] was 7.37 µM (active); in assay [10] it was 1.65 µM (active); in assay [9], 2.33 µM (active); in [7], 2.93 µM (active).

Consider `CC(=O)O[C@]1(C(C)=O)CC[C@@H]2[C@@H]3C[C@H](C)C4=CC(=O)CC[C@]4(C)[C@H]3CC[C@@]21C`, for which the Potency result in assay [1], in [8], in [5], in assay [6] and in [10] was “inactive” each time.
